Activity calls are given as the source filed them.
Assays:
[1] = system: Human papillomavirus type 1a protein E7 (residues 44-93); assay: small molecules binding HPV E7 44-93 – biochemical, small-molecule microarray, residues 44-93, 635 nm fluorescence, primary screen (AID 1108); conditions: fluorescence 635 nm, higher = more signal;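 also: E7 fragment applied at 1 µg/mL in TBST for 1 h at 4 C; score combines spot fluorescence with its signal to noise ratio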
[2] = hepatitis C replication reporter changes, two-sided – Huh7 cells, luciferase reporter, HCV replication inhibitor project, primary screen (AID 1109); conditions: Huh7 HCV replicon luciferase reporter, 48 h; higher = more signal;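 also: huh7 hepatoma cells harbouring a luciferase neomycin HCV replicon reporter; luciferase luminescence as measure of HCV replicon replication; test concentration not given here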
[3] = target: Left-right determination factor 2 (Homo sapiens) (UniProt O00292); assay: small molecules binding LEFTY2 protein – biochemical, small-molecule microarray, 635 nm fluorescence scan, primary screen (AID 1110); conditions: higher = more signal
Sequence of Left-right determination factor 2 (Homo sapiens) (O00292 whole entry, looked up): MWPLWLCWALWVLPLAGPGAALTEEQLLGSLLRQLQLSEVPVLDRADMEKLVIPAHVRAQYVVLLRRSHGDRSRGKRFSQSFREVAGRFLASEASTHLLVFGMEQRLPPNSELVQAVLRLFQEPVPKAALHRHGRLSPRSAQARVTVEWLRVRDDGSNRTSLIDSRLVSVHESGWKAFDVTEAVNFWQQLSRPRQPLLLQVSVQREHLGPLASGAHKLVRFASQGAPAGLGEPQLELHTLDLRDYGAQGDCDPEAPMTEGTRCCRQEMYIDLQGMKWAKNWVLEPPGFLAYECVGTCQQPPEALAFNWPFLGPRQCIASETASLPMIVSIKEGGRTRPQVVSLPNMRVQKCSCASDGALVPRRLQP

[4] = target: Calmodulin-1 (Homo sapiens) (UniProt P0DP23); assay: small molecules binding calmodulin-1 with EGTA – biochemical, small-molecule microarray, Cy5-labelled CALM1, profiling panel (AID 1111); conditions: Cy5-CALM1 binding fluorescence, higher = more signal;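 also: labelled calmodulin applied in Tris saline Tween buffer holding calcium plus EGTA and DTT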
[5] = target: Calmodulin-1 (Homo sapiens) (UniProt P0DP23); assay: small molecules binding Ca-loaded calmodulin-1 – biochemical, small-molecule microarray, Cy5-labelled CALM1, plus calcium, artefact control for SMM control-protein annotation, profiling panel (AID 1112); conditions: Cy5-CALM1 binding fluorescence, higher = more signal;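 also: score merges spot fluorescence with signal to noise from triplicate slides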
[6] = probe aWnt5a binding to arrayed compounds – biochemical, biotinylated probe, 635/667 nm fluorescence, primary screen (AID 1113); conditions: small-molecule microarray, higher = more signal;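 also: score merges 667 nm fluorescence intensity with signal-to-noise per printed feature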
[7] = probe aShh binding to arrayed compounds – biochemical, biotinylated probe, 635/667 nm fluorescence, primary screen (AID 1114); conditions: small-molecule microarray, higher = more signal;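 also: probe is biotin-labelled aShh protein from a stem cell growth factor screen; measures binding of labelled protein to compounds printed on the slide; score merges feature fluorescence at 667 nm with signal-to-noise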
[8] = probe aNog binding to arrayed compounds – biochemical, biotinylated probe, 635/667 nm fluorescence, primary screen (AID 1115); conditions: small-molecule microarray, higher = more signal;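 also: probe is biotinylated aNog protein used at 0.15 µg/mL for 1 h at 4 C; z-score combines 667 nm fluorescence of each spot with its signal to noise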
[9] = target: Torsin-1A-interacting protein 1 (Homo sapiens) (UniProt Q5JTV8); assay: compound microarray binding of lysate hLAP1 – cell lysate, small-molecule microarray, COS7 lysate, 635/667 nm fluorescence, primary screen (AID 1116); conditions: 635 nm fluorescence, higher = more signal
Sequence of Torsin-1A-interacting protein 1 (Homo sapiens) (Q5JTV8 whole entry, looked up): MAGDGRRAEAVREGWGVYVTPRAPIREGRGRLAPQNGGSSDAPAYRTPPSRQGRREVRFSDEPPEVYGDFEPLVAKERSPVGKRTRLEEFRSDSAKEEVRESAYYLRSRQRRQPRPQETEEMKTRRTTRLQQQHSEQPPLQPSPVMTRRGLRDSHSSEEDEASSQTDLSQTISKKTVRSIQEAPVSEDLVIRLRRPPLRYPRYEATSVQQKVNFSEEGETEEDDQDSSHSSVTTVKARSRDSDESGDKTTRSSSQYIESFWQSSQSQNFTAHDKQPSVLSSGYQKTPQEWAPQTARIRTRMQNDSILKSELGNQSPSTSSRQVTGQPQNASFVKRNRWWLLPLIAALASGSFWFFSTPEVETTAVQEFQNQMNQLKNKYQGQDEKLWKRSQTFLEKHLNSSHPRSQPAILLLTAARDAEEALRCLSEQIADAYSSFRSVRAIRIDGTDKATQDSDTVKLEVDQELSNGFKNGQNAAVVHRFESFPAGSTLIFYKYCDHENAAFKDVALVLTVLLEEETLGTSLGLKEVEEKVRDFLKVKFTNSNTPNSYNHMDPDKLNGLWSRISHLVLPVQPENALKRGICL

[10] = target: Alpha-bungarotoxin (Bungarus multicinctus) (UniProt P60615); assay: compounds binding labelled alpha-BTX control protein – biochemical, small-molecule microarray, Alexa647 label, 635/667 nm fluorescence, artefact control for SMM control protein annotation, profiling panel (AID 1117); conditions: alpha-BTX-A647 binding fluorescence, higher = more signal
Sequence of Alpha-bungarotoxin (Bungarus multicinctus) (P60615 whole entry, looked up): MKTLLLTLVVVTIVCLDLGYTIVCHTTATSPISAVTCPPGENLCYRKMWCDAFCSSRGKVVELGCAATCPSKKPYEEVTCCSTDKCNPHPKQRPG

[11] = target: Albumin (Bos taurus) (UniProt P02769); assay: compounds binding labelled BSA control protein – biochemical, small-molecule microarray, Alexa647 label, 635/667 nm fluorescence, artefact control for SMM control protein annotation, profiling panel (AID 1118); conditions: BSA-A647 binding, fluorescence 635 nm, higher = more signal;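 also: score merges 667 nm emission intensity and signal-to-noise per printed compound spot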
Sequence of Albumin (Bos taurus) (P02769 whole entry, looked up): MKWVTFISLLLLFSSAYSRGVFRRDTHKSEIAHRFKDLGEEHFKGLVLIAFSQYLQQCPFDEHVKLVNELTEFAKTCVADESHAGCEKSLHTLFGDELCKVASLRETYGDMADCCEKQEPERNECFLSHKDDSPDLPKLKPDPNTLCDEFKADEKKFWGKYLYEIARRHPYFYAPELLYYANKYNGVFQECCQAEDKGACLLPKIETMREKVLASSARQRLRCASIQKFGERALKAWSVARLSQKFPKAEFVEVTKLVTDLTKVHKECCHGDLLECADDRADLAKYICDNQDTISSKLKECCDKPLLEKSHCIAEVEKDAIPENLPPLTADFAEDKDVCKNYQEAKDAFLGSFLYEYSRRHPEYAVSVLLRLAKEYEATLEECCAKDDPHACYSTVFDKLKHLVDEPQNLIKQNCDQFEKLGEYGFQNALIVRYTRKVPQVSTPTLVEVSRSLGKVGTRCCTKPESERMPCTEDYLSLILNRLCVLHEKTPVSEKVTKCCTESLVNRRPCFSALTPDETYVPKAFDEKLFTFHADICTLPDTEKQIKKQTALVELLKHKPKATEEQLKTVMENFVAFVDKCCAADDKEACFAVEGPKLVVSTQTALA

[12] = probe aXIP binding to arrayed compounds – biochemical, NeuroSMM set, 635/667 nm fluorescence, primary screen (AID 1119); conditions: small-molecule microarray, higher = more signal, called active from +8 up or from −8 down;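 also: probe is the protein aXip251-270 applied at 1 µg/mL to compound-printed slides; binding of probe to printed compounds measured as 667 nm fluorescence plus signal to noise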
[13] = probe aNOTCH3 binding on compound microarray – biochemical, small-molecule microarray, 635/667 nm fluorescence, primary screen (AID 1120); conditions: higher = more signal;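 also: probe is a biotin-tagged antibody raised against NOTCH3 rather than NOTCH3 protein; score merges spot fluorescence near 667 nm with spot signal to noise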
[14] = probe aNOTCH2 binding on compound microarray – biochemical, small-molecule microarray, 635/667 nm fluorescence, primary screen (AID 1121); conditions: higher = more signal;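 also: score merges feature fluorescence read at 667 nm with its signal to noise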
[15] = target: Carbonic anhydrase 2 (Homo sapiens) (UniProt P00918); assay: compounds binding carbonic anhydrase 2 – biochemical, small-molecule microarray, Alexa647-labelled CAII, profiling panel (AID 1122); conditions: CAII-A647 binding fluorescence, higher = more signal
[16] = COS7 lysate on small-molecule microarray, probe aHis, 635 nm (AID 1123); conditions: COS7 cell lysate, fluorescence, higher = more signal;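 also: z-score combines 667nm fluorescence intensity with signal-to-noise per printed compound spot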
[17] = probe aLAP1 signal on lysate-treated microarray – cell lysate, small-molecule microarray, COS7 lysate, primary screen (AID 1124); conditions: probe aLAP1, fluorescence, higher = more signal;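 also: lysate comes from COS7 cells expressing LAP1 and is applied at 0.3 µg/mL; score merges spot fluorescence near 667 nm with signal-to-noise over triplicate slides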
[18] = system: Sam68 (KHDRBS1); assay: compounds binding KHDRBS1 protein – biochemical, small-molecule microarray, 635 nm fluorescence, primary screen (AID 1125); conditions: higher = more signal;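 also: score merges 667 nm channel intensity with signal to noise over triplicate slides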
[19] = system: Chordin-like protein 2 (CHRDL2); assay: compounds binding chordin-like 2 – biochemical, small-molecule microarray, 635 nm fluorescence, primary screen (AID 1126); conditions: fluorescence 635 nm, higher = more signal;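 also: printed compound slides probed with Chrdl2 protein at 4 µg/mL for 1 h at 4 C; score merges 667 nm emission intensity with signal to noise over three replicate slides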
[20] = target: Concanavalin-A (Canavalia ensiformis) (UniProt P02866); assay: compounds binding concanavalin A lectin – biochemical, small-molecule microarray, Alexa647 label, 635 nm, artefact control for SMM control protein annotation, primary screen (AID 1127); conditions: ConA-A647 binding fluorescence, higher = more signal;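 also: z combines 667 nm emission intensity with signal-to-noise across three replicate slides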
Sequence of Concanavalin-A (Canavalia ensiformis) (P02866 whole entry, looked up): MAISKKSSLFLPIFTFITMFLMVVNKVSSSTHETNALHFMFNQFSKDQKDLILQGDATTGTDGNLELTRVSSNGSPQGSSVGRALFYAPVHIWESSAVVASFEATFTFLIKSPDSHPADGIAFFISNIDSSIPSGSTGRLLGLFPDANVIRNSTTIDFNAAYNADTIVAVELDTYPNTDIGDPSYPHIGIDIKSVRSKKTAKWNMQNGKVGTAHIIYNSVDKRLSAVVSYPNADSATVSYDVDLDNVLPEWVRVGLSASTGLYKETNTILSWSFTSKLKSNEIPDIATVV

Row | Structure (SMILES) | composite z-score [1] | z-score [2] | composite z-score [3] | composite z-score [4] | composite z-score [5] | composite z-score [6] | composite z-score [7] | composite z-score [8] | composite z-score [9] | composite z-score [10] | composite z-score [11] | composite Z-score [12] | composite z-score [13] | composite z-score [14] | composite z-score [15] | composite z-score [16] | composite z-score [17] | composite z-score [18] | composite z-score [19] | composite z-score [20]
1 | CC(=O)OC[C@H]1O[C@@H](ON=C(C)CCN2CCc3nc(-c4ccccc4)c(-c4ccccc4)cc3C2)[C@H](OC(C)=O)[C@@H](OC(C)=O)[C@@H]1OC(C)=O | 1.32 | -2.07 | 0.687 | 0.328 | -0.697 | 0.0215 | -0.0362 | -0.295 | 0.358 | 0.74 | 0.507 | -0.0295 (inactive) | 0.12 | -0.156 | 0.16 | 0.614 | 0.717 | 1.3 | 0.346 | 0.878
2 | CO[C@@H]1COC(=O)CC=C[C@@H](C)[C@@H]2C=C[C@@H](O)[C@@H](COC(=O)CC=C[C@H]1C)O2 | -0.438 | 0.464 | 1.12 | -1.24 | -2.11 | -0.252 | 0.0756 | -0.444 | -0.208 | -0.114 | -0.805 | 0.142 (inactive) | 0.0864 | -0.16 | -0.235 | -0.635 | 0.156 | 0.228 | 1.38 | -0.363
3 | CC(C)=CCCC(C)=CCON=C1C[C@@H](O)[C@@H](O)[C@@H]2[C@@H]3C(=O)N(C[C@@H]4CCCO4)C(=O)[C@@H]3CC[C@@H]12 | 1.38 | 0.398 | 0.763 | -0.599 | -1.4 | -0.104 | -0.243 | -0.319 | 0.101 | 0.488 | -0.506 | 2.86 (inactive) | -0.0328 | -0.0907 | 0.452 | 0.877 | -0.108 | 1.3 | 1.39 | 0.296
4 | COC(=O)CC=C[C@@H](C)[C@@H](C=NO[C@H](C)c1cn([C@@H]2COC[C@H]2O)nn1)OC | 0.768 | 0.128 | 0.589 | -0.662 | -0.793 | -0.0478 | -0.291 | -0.0762 | -0.306 | 1.01 | 0.162 | -0.311 (inactive) | -0.0377 | -0.122 | -0.111 | 0.214 | -0.115 | 0.747 | 0.666 | 0.266
5 | CC(C)(C)N1C(=O)[C@H]2[C@H]3[C@H](O)[C@H](O)CC(=NO[C@@H]4O[C@H](CO)[C@@H](O)[C@H](O)[C@H]4O)[C@@H]3CC[C@H]2C1=O | 0.964 | -0.105 | 0.761 | -0.448 | -1.36 | -0.0115 | 0.111 | -0.0144 | 0 | 1.28 | -0.524 | 0.406 (inactive) | -0.059 | -0.154 | 0.361 | 0.741 | 0.649 | 1.24 | 1.07 | 0.0237
6 | CC(C)[C@@H](OCc1ccccc1)[C@H](C)C=NOC[C@@H](C)[C@H](OCc1ccccc1)C(C)C | 0.255 | -0.534 | 0.885 | 0.148 | -0.546 | -0.101 | -0.0685 | -0.132 | 0.0528 | 0.312 | -0.248 | -0.161 (inactive) | -0.0111 | -0.126 | -0.265 | -0.393 | -0.0427 | -0.24 | 0.457 | 0.31
7 | C=CCNC(=O)[C@H]1[C@@H]2C(=O)O[C@@H](c3ccccc3)[C@@H](c3ccccc3)N2[C@@H](c2ccc(O)cc2)[C@]12C(=O)N(C(=O)OCCOC)c1ccc(C#CC3=CCCCC3)cc12 | 1.04 | -0.812 | 0.879 | 1.64 | 0.566 | 0.523 | 1.92 | 2.64 | 2.09 | 1.79 | 0.633 | 0.62 (inactive) | 1.27 | 0.396 | 0.296 | 2.23 | 1.78 | 1.3 | 0.966 | 1.09
8 | O=C1NC(=O)C2C1C=CC(C(O)Cc1ccccc1)N2Nc1ccccn1 (stereo not given) | 0.555 | -0.377 | 0.185 | 0.0084 | -0.541 | 0.0328 | -0.0793 | 0.342 | 0.818 | 1.34 | 0.461 | -0.0126 (inactive) | -0.0311 | -0.0079 | 0.865 | 1.87 | 0.12 | 0.322 | 0.313 | 0.77
9 | C=CCOC(=O)[C@H]1[C@@H]2C(=O)O[C@@H](c3ccccc3)[C@@H](c3ccccc3)N2[C@@H](c2ccc(OCCOC(=O)[C@H]3C[C@H]4C(=O)N[C@@H](Cc5ccccc5)C(=O)N4[C@H]3c3ccc(O)cc3)cc2)[C@]12C(=O)Nc1ccccc12 | 0.516 | -1.32 | 0.933 | 0.743 | 0.0731 | -0.0735 | -0.0709 | -0.112 | 0.985 | 1.46 | -0.757 | 0.89 (inactive) | -0.0932 | -0.131 | 0.553 | 1.71 | 0.832 | 1.31 | 1.38 | 1.16
10 | CC(C)OC(=O)C=C1C[C@@H](c2ccc(C#N)cc2)O[C@@H](c2ccc(C#N)cc2)O1 | 1.45 | -2.19 | 0.701 | 0.857 | 0.621 | 0.178 | 0.0875 | 0.229 | 1.22 | 1.09 | 0.992 | 0.914 (inactive) | 0.725 | 0.0186 | 0.693 | 3.07 | 0.148 | 1.32 | -0.595 | 1.15
11 | CC(C)CON=C1C[C@@H](O)[C@@H](O)[C@@H]2[C@@H]3C(=O)N(Cc4ccccc4)C(=O)[C@@H]3CC[C@@H]12 | 0.673 | -0.19 | 0.409 | -0.312 | -0.475 | -0.0792 | -0.365 | -0.321 | 0.0394 | -0.102 | 0.0737 | 0.156 (inactive) | -0.0679 | -0.153 | -0.111 | -0.137 | -0.0468 | 0.631 | 0.716 | -0.0393

Source: PubChem BioAssay
